Values joined by “and” are separate entries in the source; they are usually repeats but may differ in a detail not shown here. Identical values can stand only once. Active and inactive are the calls of the source. How the source made its calls: active means hit-call score of the fitted dose curve at least 0.9, where 1 is the maximum; inactive means score below 0.9.

Read-out in the assay: sulfotransferase 2A1 (SULT2A1), SULT2A1 (gene 6822)
Kind of assay: LTEA_HepaRG_SULT2A1: Life Technologies and Expression Analysis (LTEA) Assay for sulfotransferase 2A1 (SULT2A1) using HepaRG (AID 2283531). The conditions noted are these: mRNA level, 48 h; actives raise or lower the signal. How it is done: LTEA_HepaRG is a cell based, multiplexed-readout assay that uses HepaRG, a human liver cell line, with measurements taken at 48 hours after chemical dosing on a 96-well plate.LTEA_HepaRG_SULT2A1 is one of 102 assay component(s) measured in the LTEA HepaRG cell culture assay. It is a marker of NR mediated transport.Data from the assay component LTEA_HepaRG_SULT2A1 was analyzed into 1 endpoint. This assay endpoint, LTEA_HepaRG_SULT2A1, was analyzed with bidirectional fitting relative to DMSO as the negative control and baseline of activity. Using a type of inducible reporter, measures of mRNA induction for gain or loss-of-signal activity can be used to understand regulation of transcription factor activity. To generalize the intended target to other relatable targets, this assay endpoint is annotated to the transferase intended target family, where the subfamily is sulfotransferase.
A total of 1060 chemcials from the ToxCast library were tested in eight-point concentration-response experiments. Cell culture and cytotoxicity assays were conducted at Thermo Fisher Scientific's Custom Services facility (Madison, WI). A single lot of human HepaRG cells (Thermo Fisher Scientific, Frederick, MD) was used for the cell culture experiments. 96-well format collagen type I coated plates of human HepaRG cells were prepared using established methods. Briefly, cryopreserved HepaRG cells were thawed, plated at a density of approximately 100,000 cells/well in HepaRG Thaw, Plate, and General Purpose media (HPRG770, Thermo Fisher Scientific), and incubated for 48 hours. 0.5% DMSO was selected as vehicle control to balance the requisite need of DMSO in HepaRG cultures to maintain differentiation (for example, baseline metabolism, proportions of hepatocytes vs. cholangiocytes), while enabling further hepatic receptor pathway activation (for example, PXR and CAR) in response to chemical exposure. 48 hours after plating, the culture medium was replaced with HepaRG Serum-Free Incudtion Media. Cells were exposed to each test chemical in duplicate and maintained in CO2 incubators for another 48 hours. Chemical plates were thawed to room temperature and 200x concentrations of treatment groups were prepared. 8-point conentration-reponse curves were made with the highest exposure at 100 uM, followed by half-log dilutions, all in 0.5% DMSO. Each test plate contained variouse controls, induction positive controls (1mM phenobarbital), cytotoxicity positive controls ([…] aflatoxin B1), vehicle controls (0.5% DMSO), and total lysis controls (0.5% DMSO). Cell morphology images were taken using an Essen IncuCyte FLR automated microscope, with six 96-well plates imaged in about 24 minutes. Images were captured and exported and JPEG files. Spent culture media was transfered to black-well plates for the LDH assay, and remaining media was sorted at -80 C for later use. Cells were treated with RLT buffer and frozen until shipped for gene expression analysis. Total RNA was isolated from the cell suspension in 75 uL of Buffer RLT (Qiagen, Germantown, MD 20874) by Quintiles/Expression Analysis (Durham, NC) using a custom isolation procedure. Total RNA from each plate well was transferred to a preamplification plate. Fluidigm's 96.96 Dynamic ArrayTM (Fluidigm, Amsterdam, the Netherlands) technology was used for gene expression analyses by quantitative reverse transcription polymerase chain reaction (qRT-PCR, performed by Quintiles/Expression Analysis, Durham, NC)89. Standard TaqManTM Assays (Applied Biosystems/ThermoFisher Scientific, Foster City, CA) were used to assess the expression of 93 genes selected based on their selectivity and sensitivity to important hepatic receptors known to be modulated by environmental chemicals; importance in human hepatocyte functionality; and hepatotoxicity. […]
With `Cc1ccc(-c2c(Cl)nc(C#N)n2S(=O)(=O)N(C)C)cc1`, the AC50 is 10.3 µM (active). With `CCCC1COC(Cn2cncn2)(c2ccc(Cl)cc2Cl)O1` (stereo not given), the AC50 is 59 µM (active). On to `OC(c1ccc(Cl)cc1)(c1cncnc1)c1ccccc1Cl` (stereo not given), for which the AC50 was 77 µM (active). In the case of `CN(C)C(=S)SSC(=S)N(C)C`, the result was inactive.

`Cc1cc(Cl)ccc1OCC(=O)O`: the AC50 was 85.8 µM (active). Same read-out and setting: next, `CC(C)(C)c1ccc(CSc2cnn(C(C)(C)C)c(=O)c2Cl)cc1`: 22.7 µM (active).

Take `CC(Oc1ccc(Cl)cc1Cl)C(=O)O` (stereo not given): the compound was classed as inactive. Consider `CC(C)Oc1cc(-n2nc(C(C)(C)C)oc2=O)c(Cl)cc1Cl`, for which the AC50 was 80.9 µM (active). Regarding `COP(=S)(OC)Oc1nc(Cl)c(Cl)cc1Cl`, the outcome was inactive.

Turning to `CCNc1nc(Cl)nc(NC(C)C)n1`, the compound was classed as inactive.

With `COC(=O)c1ccccc1C(=O)OC`, the compound was called inactive. Still for that read-out and setting: next, `COc1ccc(C(c2ccc(OC)cc2)C(Cl)(Cl)Cl)cc1`: “inactive”. Regarding `CCc1nn(C)c(C(=O)NCc2ccc(C(C)(C)C)cc2)c1Cl`, the AC50 is 26.8 µM (active). For `N#CC(CCc1ccc(Cl)cc1)(Cn1cncn1)c1ccccc1` (stereo not given), the AC50 is 77.2 µM (active). Consider `CCOC(=O)C(Cl)Cc1cc(-n2nc(C)n(C(F)F)c2=O)c(F)cc1Cl` (stereo not given), for which the outcome was inactive. Same read-out and setting: next, `CCON=C(CC)C1=C(O)CC(c2c(C)cc(C)cc2C)CC1=O` (stereo not given): “inactive”.

Consider `CC1=C(C(=O)Nc2ccccc2)SCCO1`, for which the outcome was inactive. The same measure, in the same setting: next, `CCCCOC(=O)c1ccccc1C(=O)OCCCC`: “inactive”; `CCNc1nc(Cl)nc(NCC)n1`: “inactive”. For the compound `N#Cc1cc(Br)c(O)c(Br)c1`, the AC50 is 25.7 µM (active). The same measure, in the same setting: in the case of `C#CCOS(=O)OC1CCCCC1Oc1ccc(C(C)(C)C)cc1` (stereo not given) it was 27.3 µM (active). Turning to `CON(C)C(=O)Nc1ccc(Cl)c(Cl)c1`, the result was inactive.

`O=C(O)c1nc(Cl)ccc1Cl`: the outcome was inactive. `CCOc1cc(Oc2ccc(C(F)(F)F)cc2Cl)ccc1[N+](=O)[O-]`: the AC50 was 35.3 µM (active). `COC(=O)C(C)Oc1ccc(Oc2ccc(Cl)cc2Cl)cc1` (stereo not given): the call was inactive.

For `Fc1ccc(Oc2ccnc3cc(Cl)cc(Cl)c23)cc1`, the compound was called inactive. Take `C=CC1(C)OC(=O)N(c2cc(Cl)cc(Cl)c2)C1=O` (stereo not given): the AC50 was 28 µM (active). Same read-out and setting: in the case of `O=C(Nc1ccccc1)Nc1ccnc(Cl)c1` it was 81.5 µM (active); in that of `CCCN(CCC)c1c([N+](=O)[O-])cc(S(N)(=O)=O)cc1[N+](=O)[O-]`, 92.1 µM (active) and 76.9 µM (active) and 81 µM (active). Consider `COP(N)(=O)SC` (stereo not given), for which the compound was classed as inactive. As for `COc1cnc(OC)n2nc(NS(=O)(=O)c3c(OCC(F)F)cccc3C(F)(F)F)nc12`, the compound was called inactive. On to `Oc1ccccc1-c1ccccc1`, for which the result was inactive.

Regarding `CCCCNC(=O)n1c(NC(=O)OC)nc2ccccc21`, the compound was called inactive. The same measure, in the same setting: in the case of `CCOP(=S)(OCC)SCn1c(=O)oc2cc(Cl)ccc21` it was “inactive”; in that of `Cc1c(F)c(F)c(COC(=O)C2C(/C=C(\Cl)C(F)(F)F)C2(C)C)c(F)c1F` (stereo not given), “inactive”; in that of `COc1nc(NC(C)C)nc(NC(C)C)n1`, “inactive”.

For the compound `COC(=O)N(OC)c1ccccc1COc1ccn(-c2ccc(Cl)cc2)n1`, the AC50 is 78.7 µM (active). On to `CNC(=O)ON=CC(C)(C)SC`, for which the result was inactive. The same measure, in the same setting: in the case of `CC(C)C1(C)N=C(c2nc3ccccc3cc2C(=O)O)NC1=O` (stereo not given) it was “inactive”. In the case of `CCOC(=O)CC(SP(=S)(OC)OC)C(=O)OCC` (stereo not given), the outcome was inactive.

One may read the AC50 as the concentration at which the activity in the assay is half-maximal.
